Screens deposited in PubChem BioAssay by several laboratories.
In the library only some 1.8% were active in any assay of this set; here they are far more common.
ARNT-TACC3 inh: disruptors of ARNT/TACC3 protein interaction, primary screen, biochemical, AlphaScreen, single concentration; inhibition, % at 9.99 µM; Transforming acidic coiled-coil-containing protein 3 (Homo sapiens), Q9Y6A5; 0.66% of 390,000 active; AlphaScreen His-ARNT PAS-B/GST-TACC3 binding, luminescence; TACC3 fragment carries E629A point mutation;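 active = mean inhibition of replicates at least 50% and at least half of replicates each reaching 50%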
ABCB6 inh MLPCN: ABCB6 transporter inhibitors, primary screen, K562-ABCB6 cells, flow cytometry, MLPCN library. ATP-binding cassette sub-family B member 6 (Homo sapiens), Q9NP58. K562-ABCB6 porphyrin accumulation, 1 h; stronger effect = lower value. fluorescence ratio to DMSO, % at 10 µM. 0.19% of 360,000 active. AID 602162, 2011;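 active = fluorescence ratio to DMSO below 75%, the collection mean minus 3 SD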;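 note: signal is porphyrin accumulated inside mitochondria; lower ratio means ABCB6 inhibition with less porphyrin fluorescence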
hiPSC survival: enhancers of single-cell hiPSC survival, primary screen, ATPlite luminescence. 100% = ROCK inhibitor wells, 0% = DMSO. survival enhancement, % at 20 µM. 0.044% of 360,000 active. AID 602274, 2012; in the data active = survival enhancement above about 18%;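 note: cells exposed to compounds for 16 hours before the ATP read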
INS-1E GSIS act: GLuc luminescence reporter in INS-1E cells, primary screen for activators of glucose-dependent secretion of insulin; INS-1E GLuc reporter insulin secretion, 2-3 h; activation, % at 16.6 µM; 0.61% of 370,000 active; AID 743287, 2014;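 active = lowest replicate activation of at least 40%, so every replicate reaches that level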
NRP1-CendR mod: modulators of CendR peptide binding to NRP-1, primary screen, biochemical, fluorescence polarization, uHTS; FAM-RPARPAR peptide binding to NRP-1; 0.85% of 360,000 active; AID 602438, 2012; inhibition, % at 25 µM; Neuropilin-1 (Homo sapiens), O14786;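 active = inhibition or corrected inhibition above about 18%, plus a signal ratio from 0.5 to 1.5, limit read from the data, passing the limit was not always enough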
Target sequence (O14786 whole entry, looked up): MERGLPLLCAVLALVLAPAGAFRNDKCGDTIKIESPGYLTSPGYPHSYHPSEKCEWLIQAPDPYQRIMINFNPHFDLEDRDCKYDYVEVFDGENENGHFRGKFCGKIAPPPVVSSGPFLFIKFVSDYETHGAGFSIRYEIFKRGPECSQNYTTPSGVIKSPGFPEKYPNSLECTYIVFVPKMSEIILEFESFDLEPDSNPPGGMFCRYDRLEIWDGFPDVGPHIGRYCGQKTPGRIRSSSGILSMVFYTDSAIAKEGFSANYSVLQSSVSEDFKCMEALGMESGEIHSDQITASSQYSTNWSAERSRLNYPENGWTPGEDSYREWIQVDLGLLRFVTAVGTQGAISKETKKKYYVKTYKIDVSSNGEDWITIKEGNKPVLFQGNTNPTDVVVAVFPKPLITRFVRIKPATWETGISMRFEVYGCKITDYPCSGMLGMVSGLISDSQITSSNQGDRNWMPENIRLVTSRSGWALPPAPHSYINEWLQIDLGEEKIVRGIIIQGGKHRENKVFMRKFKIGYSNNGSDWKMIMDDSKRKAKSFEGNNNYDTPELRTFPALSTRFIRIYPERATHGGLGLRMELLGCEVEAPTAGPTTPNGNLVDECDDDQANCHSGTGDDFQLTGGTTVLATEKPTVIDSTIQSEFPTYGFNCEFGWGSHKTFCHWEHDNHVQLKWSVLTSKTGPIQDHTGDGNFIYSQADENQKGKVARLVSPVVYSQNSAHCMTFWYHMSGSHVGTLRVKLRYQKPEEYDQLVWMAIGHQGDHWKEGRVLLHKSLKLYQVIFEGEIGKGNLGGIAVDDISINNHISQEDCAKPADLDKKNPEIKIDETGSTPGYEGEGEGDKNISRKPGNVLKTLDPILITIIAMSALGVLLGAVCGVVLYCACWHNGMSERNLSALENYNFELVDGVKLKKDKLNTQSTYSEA
A number is an active result; . = inactive; / = not tested or not shown.

SMILES	ARNT-TACC3 inh	ABCB6 inh MLPCN	hiPSC survival	INS-1E GSIS act	NRP1-CendR mod
CNC[C@@H]1OCCCC[C@H](C)Oc2ccc(NS(=O)(=O)c3cn(C)cn3)cc2C(=O)N([C@@H](C)CO)C[C@H]1C	/	/	/	.	/
Cc1cccc2sc(NC(=O)CN3C(=O)NC4(CCCC4)C3=O)nc12	.	.	.	.	.
CC(C)C#Cc1ccc([C@@H]2[C@@H](CO)N3C(=O)CN(C(=O)Cc4cccnc4)C[C@@H]23)cc1	/	/	/	.	/
O=C(Nc1nnc(-c2ccccc2)o1)C1CCCN1S(=O)(=O)c1cccs1 (centres undefined)	45	.	.	.	.
Cc1cc(C)c2oc(C(=O)NC3CCS(=O)(=O)C3)cc(=O)c2c1 (centres undefined)	.	.	.	.	.
CC(C)(C)c1ccc(OCC(=O)Nc2ccc(-c3nc4cccnc4o3)cc2)cc1	.	.	.	106	.
CCc1ccc(OC(=O)CN2C(=O)c3ccccc3C2=O)cc1	.	.	.	.	26
COc1cccc(CN2[C@H](CO)[C@H](c3ccccc3)C23CN(Cc2ccccc2OC)C3)c1	/	/	/	.	/
c1cc(CNc2ccc3c(c2)OCO3)ccn1	.	.	.	/	30
CN(Cc1ccccc1)C(=O)c1nc[nH]c1C(=O)N1CCN(C(=O)OC(C)(C)C)CC1	.	.	.	.	37
O=C1Nc2ccccc2-n2nnnc2C1N1CCN(c2ccccn2)CC1 (centres undefined)	/	/	/	101	.
COc1cccc2sc(N(CCCN(C)C)C(=O)c3ccc(S(=O)(=O)N4CCc5ccccc5C4)cc3)nc12	.	.	.	.	.
CC(C)NC(=O)CSc1nnc(-c2ccc3ncccc3c2)n1C	.	.	.	.	25
C=CCn1c(SCC(=O)c2c(N)n(C)c(=O)n(C)c2=O)nc2sc(C)c(C)c2c1=O	.	.	.	309	.
CCNc1ccc(N=Nc2c(C)n(C)n(-c3ccccc3)c2=O)cc1	/	.	.	.	.
C[C@H]1CCCCO[C@@H](CN(C)C(=O)NC2CCCCC2)[C@@H](C)CN([C@@H](C)CO)C(=O)c2cc(NS(=O)(=O)c3cccs3)ccc2O1	.	/	/	.	/
Cc1ccc(NC(=O)COC(=O)CCc2c(C)nc3ncnn3c2C)cc1C	.	.	.	.	24.5
CCCOc1ccc(/C=N/NC(=O)C(C)Sc2ccccn2)cc1OCC (centres undefined)	.	.	.	.	.
C[C@@H]1CN([C@@H](C)CO)C(=O)c2cccc(NC(=O)Nc3ccc(F)cc3)c2O[C@@H]1CN(C)C(=O)Nc1ccc(F)cc1	.	/	/	.	/
NC(=O)COC(=O)c1c2c(nc3ccccc13)CCCC2	.	.	.	.	.
O=C1CN(S(=O)(=O)Cc2ccccc2)C[C@H]2[C@H](c3ccc(C#Cc4ccc(F)cc4)cc3)[C@@H](CO)N12	/	/	/	.	/
CCCCc1c(Cc2ccccc2)ncn1CCc1ccccc1OC	/	.	.	174	.
O=C(NCC[C@H]1CC[C@H](NS(=O)(=O)c2cccc(Cl)c2)[C@H](CO)O1)c1cnccn1	.	/	/	.	/
CNC[C@@H]1OCCCC[C@H](C)Oc2ccc(NC(=O)Nc3cccc4ccccc34)cc2C(=O)N([C@H](C)CO)C[C@@H]1C	/	/	/	.	/
CCCCCCN1C[C@H](n2cc(C3CC3)nn2)[C@@H](O)C[C@@H]1c1ccc(C)cc1	/	.	.	274	.
SMILES	ARNT-TACC3 inh	ABCB6 inh MLPCN	hiPSC survival	INS-1E GSIS act	NRP1-CendR mod
CSc1ncc(Cl)c(C(=O)Nc2ccc(C)c(C)c2)n1	.	.	.	.	.
Cc1cc(SCC(=O)NCCN2C(=O)CSC2=O)nc2c(C)cccc12	.	.	.	46	.
NC(=O)Nc1ccc(C(=O)OCC(=O)Nc2sccc2C(N)=O)cc1	.	.	.	.	.
CCc1ccc(OCC(=O)NC(=S)Nc2ccc(C)cc2C)c(Br)c1	.	.	.	41	.
COCC(=O)Nc1ccc2c(c1)OC[C@@H](C)N(C(=O)c1ccccn1)C[C@@H](C)[C@H](OC)CN(C)C2=O	/	/	/	.	/
CCOc1ccc(C(=O)Nc2ccc(-c3nc4ccccc4[nH]3)cc2)cc1[N+](=O)[O-]	.	.	.	102	.
CN(CC(=O)Nc1cccc2ccccc12)C(=O)c1ccc(NC(=O)CC#N)cc1	.	.	.	.	.
CCOC(=O)[C@H]1[C@H]2COc3ccc(OC)cc3[C@@H]2N2C(=O)c3ccc(C)cc3NC(=O)[C@@]12C	.	.	.	.	24.2
CCSc1ncc(Cl)c(C(=O)Nc2ccc(S(=O)(=O)Nc3ncccn3)cc2)n1	.	.	.	.	.
CC(C)C(=O)N1CCC2(CC1)Oc1ccc(F)cc1C(=O)C21CC(c2ccc(Cl)cc2)=NO1 (centres undefined)	.	.	.	.	25
CC1(C)Cc2ccccc2C(CSc2ccccc2C(=O)O)=N1	/	.	.	.	.
CCOC(=O)CN1C(=O)N[C@@H](c2ccccc2)[C@@H](C(=O)OC)[C@H]1C	.	.	.	.	.
C[C@@H]1CN([C@H](C)CO)C(=O)c2cc(NC(=O)Cc3ccccc3)ccc2O[C@H]1CN(C)S(=O)(=O)c1ccccc1	.	/	/	.	/
COc1ccc(C2=C(N)c3ccccc3C2=O)cc1	.	.	.	/	.
S=C(NCC1CCCO1)Nc1ccccc1 (centres undefined)	.	.	.	.	21
O=C(O)c1ccccc1SCC(=O)N1CCOCC1	.	.	.	.	.
Cc1cc(C)n2c(Nc3c(C)cccc3C)c(-c3ccccn3)nc2n1	/	.	.	.	.
COc1ccc(/C(=N/Nc2ncnc3ccccc23)C(=O)O)cc1	60.1	.	.	.	.
CO[C@@H]1CN(C)C(=O)c2cc(NC(=O)c3cccc(Oc4ccccc4)c3)ccc2OC[C@@H](C)NC[C@@H]1C	/	/	/	.	/
CC(=O)N(Cc1cc2cc(C)c(C)cc2n2nnnc12)CC1COCCO1 (centres undefined)	.	.	.	63	.
COc1ccc(C=C2C(=O)OC(C)(C)OC2=O)cc1OC	.	.	.	.	.
Cc1ccc(NC(=O)CN(C)CC(=O)Nc2ccc3c(c2)OCO3)cc1	/	.	.	/	22
Cc1cccc(-n2cnc(C(=O)NNC(=S)Nc3ccc(Cl)cc3)c2)n1	67	.	.	.	.
Cc1ccc(C)c(NC(=O)CCC(=O)N/N=C/c2cc([N+](=O)[O-])ccc2O)c1	49	.	.	.	.
CS(=O)(=O)c1cccc(-c2nnc(NC(=O)c3ccc(S(=O)(=O)N4CCCC4)cc3)o2)c1	56	.	.	.	.
C[C@@]12CCC3[C@@](CCC4[C@@]3(C)CCC[C@@]4(C)C(=O)Nc3ccc(Cl)cc3)(CC1=O)C2 (some centres undefined)	.	.	.	.	26
CC(C)n1cc(/C(N)=N/O)c(=O)n(Cc2ccccc2)c1=O	/	.	.	60.9	.
CC(C)Cc1nn2c(=O)cc(COc3ccc(NC(=O)c4ccco4)cc3)nc2s1	.	.	.	47	.
